# Rows were chosen to be rich in hits. Some 1% of all compounds tested hit in one or more screens of this group.
# E coli RNAP – Escherichia coli RNA polymerase inhibition; E. coli RNA polymerase, fluorescence transcription assay; inhibition, %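 (tested at 10 µM)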; 62,000 tested, 0.2% active; in the data active = inhibition above about 20%;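 note: 0% = enzyme without compound and 100% = no enzyme blank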
# TNAP act mid DEA – activators of human TNAP at intermediate phosphate acceptor | 64,000 tested, under 10 active | activation factor at 20 µM | AID 813 | P05186 | purified TNAP, CDP-star luminescence, 100 mM DEA, 30 min; active compounds read high; scale: 0 levamisole-inhibited, 1 vehicle-only enzyme;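 active = activation factor of at least 2 at 20 µM, relative to controls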
# Cdc25B inh – inhibitors of human Cdc25B phosphatase; P30305; recombinant Cdc25B, OMFP fluorescence Ex485/Em525; inhibition, %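 (compounds tested at 10 µM final in the well)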; 65,000 tested, 0.1% active; AID 368; in the data active = inhibition above about 50%
# BAP1 block – blocks human BAP1 ubiquitin-AMC hydrolysis; 72,000 tested, 0.48% active; calls only at 20 µM; recombinant BAP1, Ub-AMC hydrolysis fluorescence kinetic; active compounds read low; Q92560;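 active = activity remaining at or below 50% of control, provided the compound also passes the data quality filters; inactive = the rest, including low values that fail the filters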;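 note: 100% = DMSO wells rate and 0% = substrate alone blank rate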
# Target sequence (Q92560 whole entry, looked up): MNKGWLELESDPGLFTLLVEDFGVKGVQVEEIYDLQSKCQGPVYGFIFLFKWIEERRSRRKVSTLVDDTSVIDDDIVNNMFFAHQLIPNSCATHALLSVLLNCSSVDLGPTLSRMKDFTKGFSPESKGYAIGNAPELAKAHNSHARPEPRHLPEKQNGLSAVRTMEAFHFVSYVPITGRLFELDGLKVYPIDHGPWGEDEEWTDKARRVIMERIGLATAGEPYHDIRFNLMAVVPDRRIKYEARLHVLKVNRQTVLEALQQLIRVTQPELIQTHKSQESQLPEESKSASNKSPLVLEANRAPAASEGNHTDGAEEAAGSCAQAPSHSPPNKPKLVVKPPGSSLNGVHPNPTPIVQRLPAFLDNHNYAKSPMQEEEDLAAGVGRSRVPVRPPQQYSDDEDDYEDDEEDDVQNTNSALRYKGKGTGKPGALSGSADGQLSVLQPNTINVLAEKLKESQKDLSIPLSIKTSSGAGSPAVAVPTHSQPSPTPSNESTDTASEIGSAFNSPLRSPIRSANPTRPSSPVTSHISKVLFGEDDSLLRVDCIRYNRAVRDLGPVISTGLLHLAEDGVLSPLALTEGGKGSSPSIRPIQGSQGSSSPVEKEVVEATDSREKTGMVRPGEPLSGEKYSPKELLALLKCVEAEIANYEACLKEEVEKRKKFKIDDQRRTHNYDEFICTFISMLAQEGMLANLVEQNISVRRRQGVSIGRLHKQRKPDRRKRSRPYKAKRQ
# MKP-1 inh – human dual specificity phosphatase 1 inhibition; P28562; recombinant MKP-1, OMFP hydrolysis fluorescence; inhibition, %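 (compounds tested at a single concentration somewhere between 10 and 100 µM)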; 65,000 tested, 0.15% active; AID 374;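 active = inhibition above about 50%, limit read from the data; inconclusive = inhibition over screen mean plus 3 SD, below that limit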;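 note: 0% = DMSO max control wells and 100% = wells with enzyme stopped by NaOH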
# HePTP inh – blocks human HePTP tyrosine phosphatase; inhibition, % at 20 µM; 110,000 tested, 0.64% active; recombinant HePTP phosphatase activity, OD absorbance; AID 521; P35236; in the data active = inhibition above about 50%; inconclusive = no clear call, values can overlap the other calls;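 note: plate controls were vehicle for no effect and reference inhibitor for full effect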
# BAP1 inh confirm – confirmation of human BAP1 enzyme inhibitors; 310 tested, 8% active; % of control activity, % at 20 µM; purified BAP1, Ub-ethyl ester hydrolysis, HPLC; active compounds read low; shares compounds with BAP1 block;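 active = percent of control activity at or below 60%; inconclusive = HPLC trace unusable from injection failure or solvent front hiding peaks; inactive = the rest, plus ubiquitin peak ratio over a set limit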
# * hit, by the source's call; i = inactive; ? = inconclusive; / = no result shown; + = active, no number.
SMILES,E coli RNAP,TNAP act mid DEA,Cdc25B inh,BAP1 block,MKP-1 inh,HePTP inh,BAP1 inh confirm
CCOC(=O)c1cnc(SCC(=O)Nc2sc(C)c(C)c2C#N)nc1N,7.8,0.9,-10.5,+,3.8,7.6,31.1*
O=c1cc(-c2ccc(O)cc2)oc2cc(O)cc(O)c12,/,/,/,i,/,/,/
Cc1csc(NC(=O)c2cc3c(s2)CCC3)n1,0.6,0.9,-29.4,/,2.9,-11.7,/
O=C(NCC1CCCO1)c1cc(-c2ccco2)nc2ccccc12 (stereo not drawn),2.2,1,10.4,/,7.9,19.5,/
COC(=O)c1cc2nc(-c3ccc(OC)c(OC)c3)cc(C(F)(F)F)n2n1,3.2,1,-21.7,+,10.4,6.2,128.9
O=c1[nH]c(SCc2ccc(F)cc2)nc2c1cnn2-c1ccc(F)cc1,3.2,0.8,-2.7,+,-7.0,5.2,57.3*
O=C(Nc1ccccc1)C1=C(O)CC(c2ccoc2)CC1=Nc1ccccc1 (stereo not drawn),9.4,0.8,5.4,+,-1.4,-4.5,?
COc1cc(C=C2C(=O)NC(=S)NC2=O)ccc1OCc1ccc(C(=O)O)cc1,/,/,/,/,/,-15.6,/
O=C1c2ccc(Oc3ccc([N+](=O)[O-])cc3)cc2C(=O)N1c1nc2ccccc2s1,/,/,/,/,/,3.1,/
CCOC(=O)c1sc2nc(NC(=O)c3cccs3)sc2c1C,6.4,0.9,2.6,i,11.6,4.4,/
CCn1c2ccccc2c2cc(NC(=O)CSc3nnc(C4CC4)n3Cc3ccco3)ccc21,4.5,0.9,-5.2,+,34.4,5.6,100.0
CCOC(=O)c1ccc(NC(=O)CCc2ccc(CC)o2)cc1,6.3,0.9,12.5,+,3.9,2.3,95.6
O=C(O)CSc1ccc(C(F)(F)F)cc1,/,/,/,/,/,-1.8,/
Fc1ccc(CSc2nnc(-c3ccc(Cl)cc3Cl)o2)cc1,/,/,/,/,/,-11.1,/
CC(C)(C)c1ccc(OCCOc2ccc(Cl)cc2/C=N/n2cnnc2)cc1,/,/,/,/,/,2.6,/
CC(C)C(=O)Nc1nnc(Cc2nnc(NC(=O)C(C)C)s2)s1,/,/,/,/,/,8.9,/
CC1CCC/C(=C\Nc2ccc(O)cc2)C1=O (stereo not drawn),4.0,0.9,2.5,+,-9.0,-3.3,90.8
CC(C)OC(=O)c1cccnc1SCc1cc(=O)n2ccccc2n1,-5.3,0.9,-2.8,+,-6.4,-4.8,90.0
Cc1csc(NC(=O)c2cc3c(s2)-c2ccccc2OC3)n1,1.0,0.8,-6.8,+,1.0,14.5,90.8
CCNC(=O)CC1S/C(=N\N=C(/C)c2ccc([N+](=O)[O-])cc2)NC1=O (stereo not drawn),/,/,/,/,/,4.1,/
Cn1nc(-c2ccc(Cl)cc2)c2cc(C(=O)NC3CC3)sc21,5.1,0.9,-13.8,+,2.5,0.8,155.5
COc1ccc(OC)c(C2CC(=O)N3CN(c4cccc(Cl)c4C)CSC3=C2C#N)c1 (stereo not drawn),8.5,0.9,-4.6,+,8.2,-3.8,103.8
Nc1c(C(=O)NCc2ccco2)sc2nc3c(cc12)C(=O)CCC3,5.1,0.9,3.2,+,-0.5,12.3,151.4
CC1=NN(c2ccccc2)C(=O)C1C=C1C(=O)NC(=O)NC1=O (stereo not drawn),/,/,/,/,/,-3.3,/
Cc1ccc(SCc2c(C#N)c3ccccc3n2C)cc1,7.4,0.8,7.3,i,16.6,9.2,/
SMILES,E coli RNAP,TNAP act mid DEA,Cdc25B inh,BAP1 block,MKP-1 inh,HePTP inh,BAP1 inh confirm
O=C(OCCN1CCCCC1)c1ccc(O)cc1,/,1,-4.3,i,8.5,4.2,/
CCOc1ccc(N(CC(=O)NCc2ccc(OC)cc2)S(=O)(=O)c2ccc(Br)cc2)cc1,/,/,/,/,/,5.7,/
COc1ccc2cc(C(c3nnnn3Cc3ccccc3)N3CCCCCC3)c(=O)[nH]c2c1 (stereo not drawn),12.4,0.9,10.0,+,7.5,-1.5,50.1*
O=C(CSCC(=O)Nc1ccc(F)c([N+](=O)[O-])c1)Nc1ccccc1,/,/,/,/,/,-17.1,/
COc1ccc(OC)c2c1sc(=NC(=O)c1ccco1)n2C,6.4,0.9,-3.2,+,13.8,5.8,90.8
COc1ccc(N/C=C2/CCCCC2=O)cc1,8.0,1,-0.6,i,4.2,3.9,/
Cc1ccc(OCCCc2c(C)n[nH]c2C)c(C)c1,/,/,/,/,/,-2.3,/
COCCn1nnnc1C(C(C)C)N(Cc1cccnc1)Cc1cc2cc(OC)ccc2[nH]c1=O (stereo not drawn),3.7,1,3.1,+,5.4,5.2,114.4
c1ccc(-c2cc(-c3nn4c(-c5ccco5)nnc4s3)c3ccccc3n2)cc1,2.0,0.9,48.8,+,39.9,15.4,109.1
COC(=O)c1c(-c2ccc(Cl)cc2)csc1N,/,/,/,/,/,4.2,/
CCOC(=O)C(C(C)=O)c1c(Br)c(O)c(O)c2c(C(=O)c3ccc(C)cc3)coc12 (stereo not drawn),17.7,0.9,13.6,+,-5.4,10.3,68.4
O=C1SC(SCc2ccccc2)=N/C1=C\c1ccco1,9.1,0.8,4.1,/,7.1,-1.6,/
CCOc1cc(C(=O)O)cc(Cl)c1OCC#N,4.3,0.9,4.3,+,18.4,-1.4,103.9
O=C(CSc1nnc(C2CC2)n1Cc1ccccc1)c1cc2ccccc2o1,3.7,0.8,2.1,+,20.1,-12.4,90.6
CCCSC1=N/C(=C\C=C\c2ccco2)C(=O)S1,7.0,0.9,2.5,+,-7.5,14.5,86.2
CCOC(=O)c1sc2nc(NC(=O)COc3ccccc3)sc2c1C,-3.3,1,4.7,+,5.0,-2.5,77.9
O=C1NN(c2ccc(Cl)c(Cl)c2)C(=O)/C1=C/c1cccn1-c1ccc([N+](=O)[O-])cc1,/,/,/,/,/,5.6,/
Cc1ccccc1N1CCN(Cc2c(C#N)c3ccccc3n2C)CC1,/,0.9,0.0,+,-2.6,11.1,73.7
O=C(CSc1nnc(COc2ccc3c(c2)CCCC3)o1)Nc1ccc(F)cc1,2.2,0.9,0.8,+,6.1,4.9,92.9
CC(C)CN1C(=O)c2ccc(C(=O)c3cccc([N+](=O)[O-])c3)cc2C1=O,/,/,/,/,/,-9.9,/
Nc1nc(-c2cccnc2)nn1C(=O)COc1ccccc1,1.7,0.9,-9.4,+,-14.8,5.6,95.6
CCOC(=O)C(C(C)=O)c1cc(NS(=O)(=O)c2ccc(C)cc2)c2ccccc2c1NS(=O)(=O)c1ccc(C)cc1 (stereo not drawn),/,/,/,/,/,49.9,/
CCOc1cc2[nH]c(=S)n(CCCCC(=O)NCc3ccco3)c(=O)c2cc1OCC,14.8,0.9,-9.4,+,24.8,9.7,89.5
O=C(O)CCc1ccc(-c2ccccc2)n1-c1cccc(O)c1,/,/,10.0,+,37.0,/,142.8
CN(CC(=O)N1CCN(c2ccc(F)cc2)CC1)S(=O)(=O)c1ccc(F)cc1,3.6,0.9,-11.4,+,2.2,14.0,137.1
CCOC(=O)C1=C(O)/C(=C/c2ccc(N(C)C)cc2)SC1=Nc1ccc(Cl)cc1,/,/,/,/,/,-7.1,/

# Screening data: PubChem, several laboratories
